Source: PubChem (National Center for Advancing Translational Sciences (NCATS))
Shown are actives, neighbours in structure and some others; about 2.9% of the full set was active somewhere.
Nrf2 inh – inhibitors of Nrf2 signaling. A549 ARE-Fluc reporter, luciferase luminescence, 18-24 h. Potency, µM (highest dose often 46 µM), actives largely listed as inhibitors. hit rate 2.1% among 360,000. AID 504444; also: nearly all actives have a fitted effect of over 60% in size
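Nrf2 activity is the BugLite luminescence, read 15 min after reagent at room temperature, following CellTiter-Fluor cytotoxicity readout (30 min, 37C). Compound titrations were applied for 18-24 h to 5000 A549 ARE_Fluc cells/well in 5% FBS OPTI-MEM.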
ATXN2 expr inh – inhibitors of ATXN2 expression. HEK-293 ATXN2-luciferase reporter, luminescence, 24 h. Potency, µM (series often up to 57 µM), usual class: inhibitors. hit rate 0.72% among 360,000; also: nearly all actives have a fitted effect of over 55% in size
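qHTS (up to 57 uM final) was run with 24 h compound exposure of reporter cells at 37 °C. Each well was multiplexed: SteadyGlo luminescence measured ATXN2-luciferase expression after a fluorogenic Gly-Phe-AFC viability readout (25 uM final).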
A549 tox – kills or reduces viability of A549 cells in Nrf2 counter-screen; A549 ARE-Fluc cells, CellTiter-Fluor viability, 18-24 h; hit rate 0.16% among 390,000; AID 504648; Potency, µM (series often up to 46 µM), actives largely listed as inhibitors
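Cytotoxicity counterscreen: CellTiter-Fluor fluorescence was measured in A549 ARE_Fluc cells after 18-24 h of compound exposure in a concentration series. The subsequent BugLite luminescent read reports ARE-luciferase activity.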
ATXN viability – viability counter-screen for ATXN expression inhibitors; S2 cells (HEK-293 line with an ATXN2-luciferase reporter) viability, CellTiter-Fluor protease fluorescence, 24 h; Potency, µM (highest dose often 56.7 µM), actives largely listed as cytotoxic; hit rate 0.49% among 400,000; AID 651635; also: nearly all actives have a fitted effect of over 40% in size
Nrf2 activator – activates Nrf2 signaling; AID 624171; hit rate 0.31% among 410,000; AREc32 ARE-luciferase reporter (MCF7-derived line), luminescence, 24 h; Potency, µM (titrated, usually from 46.1 µM), usual class: activators; also: nearly all actives have a fitted effect of over 65% in size
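Cells of the AREc32 ARE-luciferase line are plated in OPTI-MEM containing 5% FBS and left overnight at 37 deg C. Compounds are pinned in, incubation continues 24 hr, and firefly luciferase signal is then measured.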
Numbers stand for hits; 0 = inactive; ? = inconclusive; - = not tested or not shown; [ ] = dose if it differs, or a comment. Calls follow the shape of the dose curve; as a rule, active = well fitted curve in the direction sought with a large enough effect; inconclusive = small, poorly fitted or top-dose-only effect, or another doubt; inactive = no such curve, though single readings can be large; an effect the other way counts as inactive or inconclusive.

SMILES	Nrf2 inh	ATXN2 expr inh	A549 tox	ATXN viability	Nrf2 activator
COc1ccc(-n2cnnc2SCC(=O)NC2CCS(=O)(=O)C2)cc1 (stereo unspecified)	0	0	0	0	0
Cc1cc(C(=O)O[C@H]2[C@H](C)NS(=O)(=O)[C@H]3C[C@@H]4C=C[C@]23O4)cc([N+](=O)[O-])c1	0	0	0	0	0
COc1ccc(N(C)S(=O)(=O)c2cccc(C(=O)OCC(=O)c3c(N)n(C)c(=O)n(C)c3=O)c2)cc1	21µM	?	0	?	0
O=C(Nc1ccc2oc(-c3ccncc3)nc2c1)c1ccccc1Cl	?	0	0	?	0
COc1cccc(NC(=S)Nc2cccnc2)c1	0	0	0	0	0
COc1cccc(/C=N/Nc2ncnc(N)c2[N+](=O)[O-])c1OC	?	8.91µM	0	0	0
COc1ccccc1OCCCn1c(C2CC(=O)N(c3ccc(F)cc3)C2)nc2ccccc21 (stereo unspecified)	0	0	0	0	0
COc1cc(N2C(=O)C=CC2=O)c(OC)cc1Cl	?	?	?	20µM	0
CCN(C[C@H]1N[C@@](C)(C(=O)OC)[C@H]2C(=O)N(C)C(=O)[C@@H]12)S(=O)(=O)c1ccc(OC(F)(F)F)cc1	0	0	0	0	0
O=C(Nc1ccc(SC(F)F)cc1)C1=CC=CN2CCS(=O)(=O)N=C12	0	0	0	0	0
CN(C)CCNc1ccc2ncn3c4ccc(O)cc4c(=O)c1c23	?	4µM	0	0	0
COc1cccc(CNC(=O)CN(c2ccc(C(C)C)cc2)S(=O)(=O)c2c(C)noc2C)c1	16µM	?	0	?	0
CCN(CC)c1ccc2nc3ccccc3[n+](CC)c2c1	9.2µM	?	8.2µM	8.91µM	0
Cc1ccc(CN(C)C(=O)C2CCN(C(=O)Nc3ccccc3)CC2)o1	0	0	0	0	0
CCOc1ccc(CCNC(=O)c2ccc(CS(=O)Cc3cccc(Cl)c3)o2)cc1 (stereo unspecified)	0	0	0	0	0
O=C(Nc1cc(Cl)ccc1Cl)c1ccco1	0	0	0	?	13µM
CSc1ccc(C(=O)C2CCCN(S(=O)(=O)c3c(C)noc3C)C2)cc1 (stereo unspecified)	13µM	0	0	0	0
COC(=O)c1cc(-c2ccccc2)sc1N	?	0	0	0	16µM
CC1CCN(C(=O)/C(=C\c2cccs2)NC(=O)c2ccccc2)CC1	0	0	0	0	0
Cc1cccc(NC(=O)Nc2ccc(Oc3c(F)c(F)c(F)c(F)c3F)cc2)c1	0	0	0	0	0
COc1cccc(NC(=O)CN(C)C(=O)c2cc(C)oc2C)c1	0	0	0	0	0
O=[N+]([O-])c1cc([N+](=O)[O-])c(Oc2cc(Cl)ccc2Cl)cc1NC1CCCCCCC1	?	0	0	0	0
Cc1ccc(C(=O)N2CCN(c3ccc(F)cc3)CC2)cc1S(=O)(=O)N1CCCCC1	12µM	0	0	0	0
Cc1nnsc1NC(=O)OCc1ccc(C(C)(C)C)cc1	10µM	0	0	0	0
Cc1c(C(=O)NCc2ccco2)oc2ccccc12	0	0	0	0	14.1µM
SMILES	Nrf2 inh	ATXN2 expr inh	A549 tox	ATXN viability	Nrf2 activator
CCc1ccc(NC(=O)C2CCN(S(=O)(=O)c3ccc4c(c3)N(C(C)=O)CCO4)CC2)cc1	23µM	-	0	0	0
N#C/C(=C\c1ccc(Oc2ccc(C(F)(F)F)cc2[N+](=O)[O-])cc1)c1nc2ccccc2[nH]1	16.4µM	0	?	0	0
Clc1ccc(Cn2c(-c3cccnc3Cl)nc3ccccc32)c(Cl)c1	18.4µM	0	?	0	0
Cc1nnc(NC(=O)CSc2ccc(-c3cccnc3)nn2)s1	0	0	0	0	0
CN1CCN(/N=C/c2ccc(N(c3ccccc3)c3ccccc3)cc2)CC1	?	0.84µM	0	-	0
COc1cc(OC)c2c(-c3ccccc3)cc(=O)oc2c1C(CCN1CCCCC1)c1ccc(N(C)C)cc1 (stereo unspecified)	0	?	0	22µM	0
c1ccc(-c2nc(-c3ccco3)n3ccccc23)cc1	0	0	0	0	11µM
Nc1ncc(-c2ccccc2)c(-c2ccc(OCc3ccccc3)cc2O)n1	23.1µM	0	0	0	0
Cc1ccccc1C(=O)Nc1ccccc1C(=O)NCC(C)C	0	0	0	0	0
O=C(COCc1cc(-c2ccc3c(c2)OCO3)on1)Nc1cccnc1	0	0	0	0	0
CSc1cccc(NC(=S)N(CCCN2CCCC2)Cc2cccn2Cc2ccc(Cl)cc2)c1	?	14µM	?	-	0
COc1ccc(C(C(=O)NC2CCCCC2)N(C(=O)CCl)c2cccc(Cl)c2)cc1 (stereo unspecified)	?	6.31µM	?	7.08µM	?
COc1ccc(CN2CC(=O)N(c3ccc(C)cc3C)C2=S)cc1OC	13µM	0	0	0	0
CC(C)n1ncc2c(C(=O)Nc3cccc(C#N)c3)cc(C3CC3)nc21	?	?	?	?	0
COc1ccc(Cl)cc1C(=O)Nc1ccc2nc(Nc3cccc(Cl)c3)cc(C)c2c1	0	0	0	-	0
CCOCCOC(=O)c1[nH]c2c(c1C)C(=O)CC(c1ccc(OC)c(OC)c1)C2 (stereo unspecified)	21µM	0	0	0	0
CCN(CC)S(=O)(=O)c1ccc(C(=O)Nc2nnc(CSC)o2)cc1	0	0	0	0	0
Cc1[nH]c2ccccc2c1C1(O)C(=O)Nc2ccc(Cl)cc21 (stereo unspecified)	0	0	0	0	0
COCCCn1c(N)c(-c2nc3ccccc3n2C)c2nc3ccccc3nc21	20.6µM	?	0	-	0
CC(C)n1cnc2c(NCc3ccccc3)nc(NCc3ccccc3)nc21	0	0	0	0	0
Cn1c(N)c(C(=O)COC(=O)C2(c3ccc(Cl)cc3)CCCC2)c(=O)n(C)c1=O	18µM	0	?	0	0
Clc1ccc(Cc2nn3c(Cn4nnc5ccccc54)nnc3s2)cc1	?	0	0	0	0
O=C1COc2ccc(C(=O)COC(=O)c3ncc(Cl)c(Cl)c3Cl)cc2N1	0	0	0	0	0
Cc1cnc(C(=O)Nc2ccc(S(=O)(=O)N(C(C)C)C(C)C)cc2)cn1	?	-	0	?	0
N/C(=N\OC(=O)/C=C/c1ccccc1Cl)c1cccnc1	?	0	0	0	15.8µM
SMILES	Nrf2 inh	ATXN2 expr inh	A549 tox	ATXN viability	Nrf2 activator
CC1(Oc2ccccc2-c2ccno2)CCN(Cc2csc3ccccc23)C1 (stereo unspecified)	-	0	-	0	0
O=c1c(-c2ccc(Cl)cc2)coc2c(CN3CCCCC3)c(O)ccc12	0	-	0	0	0
O=c1oc(-c2cccs2)nc2scc(-c3cccs3)c12	-	0	0	0	0
Cc1ccc(-c2c(C)n3c4c(=O)n(C)c(=O)n(C)c4nc3n2CCCO)cc1	18µM	25µM	0	28µM	0
O=C(c1ccc(S(=O)(=O)NCC2CCCO2)cc1)N1CCN(c2cccc(Cl)c2)CC1 (stereo unspecified)	13µM	0	0	0	0
NC(c1csc(Nc2cnccn2)n1)C1CCCCC1 (stereo unspecified)	-	0	-	0	0
